PubChem BioAssay (Tox21)
Results filed as inconclusive are left out. Active and inactive are the calls of the source. Unless noted, calls follow the shape of the dose curve; as a rule, active = well fitted curve in the direction sought with a large enough effect in the repeat runs; inconclusive = weak or mixed curves; inactive = no such curve, though single readings can be large; an effect the other way counts as inactive or inconclusive. Positions of bridges follow the written chain, without caps; N, C: chain ends. Where a SMILES comes first, the peptide text is derived from it. Non-standard residues stand in square brackets, D forms with d. Residues, ends and D or L forms follow the SMILES beside them. hArg = N=C(N)NCCCC[C@H](N)C(=O)O; Mpa = O=C(O)CCS

How the values were obtained:
[1] = qHTS assay to identify small molecule agonists of the peroxisome proliferator-activated receptor delta (PPARd) signaling pathway - cell viability counter screen (AID 743211); also: % is scaled to controls: 0 for no effect and ±100 for the full control effect; nearly all actives have a fitted effect of over 55% in size
In short: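 Counter screen for cytotoxicity run in parallel with the PPARd reporter screen. Beta-lactamase reporter HEK293H cells exposed to compounds 17 h; ATP-based CellTiter-Glo luminescence quantified viability.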

[2] = target: Peroxisome proliferator-activated receptor delta (Homo sapiens) (UniProt Q03181); assay: qHTS assay to identify small molecule agonists of the peroxisome proliferator-activated receptor delta (PPARd) signaling pathway (AID 743212; calls by dose curve; also: % is scaled to controls: 0 for no effect and ±100 for the full control effect)
Peroxisome proliferator-activated receptor delta (Homo sapiens), sequence (Q03181 whole entry, looked up): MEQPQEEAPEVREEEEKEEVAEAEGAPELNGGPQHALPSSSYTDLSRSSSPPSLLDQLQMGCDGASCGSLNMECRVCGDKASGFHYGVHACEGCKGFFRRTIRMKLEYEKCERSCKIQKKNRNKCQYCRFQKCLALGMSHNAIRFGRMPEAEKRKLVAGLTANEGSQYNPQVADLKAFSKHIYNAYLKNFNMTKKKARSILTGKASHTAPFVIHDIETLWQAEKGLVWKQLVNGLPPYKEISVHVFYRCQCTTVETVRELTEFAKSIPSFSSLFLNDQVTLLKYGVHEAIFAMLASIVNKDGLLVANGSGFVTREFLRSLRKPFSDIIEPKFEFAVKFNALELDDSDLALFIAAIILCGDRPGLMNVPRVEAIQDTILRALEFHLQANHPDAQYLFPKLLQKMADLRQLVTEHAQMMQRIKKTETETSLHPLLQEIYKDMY
In short: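 HEK293H PPARd-bla cells; 5 h preincubation 37 C/5% CO2; compound (DMSO) 37 C; LiveBLAzer B/G FRET substrate 2 h RT; fluorescence intensity.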

[3] = qHTS assay to identify small molecule antagonists of the peroxisome proliferator-activated receptor delta (PPARd) signaling pathway - cell viability counter screen (AID 743213); also: % is scaled to controls: 0 for no effect and ±100 for the full control effect; nearly all actives have a fitted effect of over 50% in size
In short: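 PPARd-bla HEK293H cells (3000/well) got compound plus 300 nM L165041 agonist for 17 h at 37 C. Viability in the same wells came from CellTiter-Glo luminescence after 30 min at room temperature.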

[4] = target: Peroxisome proliferator-activated receptor delta (Homo sapiens) (UniProt Q03181); assay: qHTS assay to identify small molecule antagonists of the peroxisome proliferator-activated receptor delta (PPARd) signaling pathway (AID 743215; active = well fitted inhibition curve with a large enough effect in the signal ratio in the repeat runs, not every such curve was filed as active; the % refers to the signal ratio;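 also: cells stimulated with agonist L165041 at 300 nM final during compound exposure; series mostly up to about 62 µM; % is scaled to controls: 0 for no effect and ±100 for the full control effect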)
In short: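 Antagonist-mode beta-lactamase reporter screen: HEK293H cells with UAS-bla under PPARd control, stimulated by 300 nM L165041 (final) alongside test compound for 17 h at 37 C, then FRET fluorescence after 2 h substrate incubation.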

[5] = target: Bile acid receptor (Homo sapiens) (UniProt Q96RI1); assay: qHTS assay to identify small molecule antagonists of the farnesoid-X-receptor (FXR) signaling pathway (AID 743217; active = well fitted inhibition curve with a large enough effect in the signal ratio in the repeat runs, not every such curve was filed as active; the % refers to the signal ratio; also: % is scaled to controls: 0 for no effect and ±100 for the full control effect)
Bile acid receptor (Homo sapiens), sequence (Q96RI1 whole entry, looked up): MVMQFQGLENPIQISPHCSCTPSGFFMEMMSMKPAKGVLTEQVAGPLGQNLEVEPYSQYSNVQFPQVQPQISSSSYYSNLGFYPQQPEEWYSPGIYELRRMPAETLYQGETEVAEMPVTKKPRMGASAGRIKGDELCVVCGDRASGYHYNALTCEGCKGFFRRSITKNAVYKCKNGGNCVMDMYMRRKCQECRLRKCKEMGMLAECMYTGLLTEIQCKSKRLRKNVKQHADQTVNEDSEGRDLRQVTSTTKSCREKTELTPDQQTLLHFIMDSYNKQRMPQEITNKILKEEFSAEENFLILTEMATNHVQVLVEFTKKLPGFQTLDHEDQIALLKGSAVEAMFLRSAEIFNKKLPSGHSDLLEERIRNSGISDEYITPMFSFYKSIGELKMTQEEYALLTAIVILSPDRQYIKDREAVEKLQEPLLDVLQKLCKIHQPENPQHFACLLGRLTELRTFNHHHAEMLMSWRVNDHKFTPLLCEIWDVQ
In short: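 Beta-lactamase reporter under UAS control in HEK 293T cells; compound exposure 16 h at 37 °C in the presence of chenodeoxycholic acid (50 uM final); signal from B/G FRET substrate after 2 h at room temperature.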

[6] = qHTS assay to identify small molecule agonists of the farnesoid-X-receptor (FXR) signaling pathway - cell viability counter screen (AID 743218); also: % is scaled to controls: 0 for no effect and ±100 for the full control effect; nearly all actives have a fitted effect of over 45% in size
In short: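 In GeneBLAzer FXR-UAS-bla HEK 293T cells, compounds act for 16 h at 37 C. Cell viability is then scored in the reporter wells by CellTiter-Glo, 30 min at RT, luminescence.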

[7] = target: Bile acid receptor (Homo sapiens) (UniProt Q96RI1); assay: qHTS assay to identify small molecule agonists of the farnesoid-X-receptor (FXR) signaling pathway (AID 743220; active = well fitted activation curve with a large enough effect in the signal ratio in the repeat runs, not every such curve was filed as active; the % refers to the signal ratio; also: % is scaled to controls: 0 for no effect and ±100 for the full control effect)
In short: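 Beta-lactamase reporter under UAS control in GeneBLAzer FXR HEK 293T cells (5000/well) measured with LiveBLAzer FRET substrate after 2 h at room temperature. Compound exposure lasted 16 h at 37C.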

[8] = target: Vitamin D3 receptor (Homo sapiens) (UniProt P11473); assay: qHTS assay to identify small molecule agonists of the vitamin D receptor (VDR) signaling pathway (AID 743222; calls by dose curve; also: % is scaled to controls: 0 for no effect and ±100 for the full control effect)
Vitamin D3 receptor (Homo sapiens), sequence (P11473 whole entry, looked up): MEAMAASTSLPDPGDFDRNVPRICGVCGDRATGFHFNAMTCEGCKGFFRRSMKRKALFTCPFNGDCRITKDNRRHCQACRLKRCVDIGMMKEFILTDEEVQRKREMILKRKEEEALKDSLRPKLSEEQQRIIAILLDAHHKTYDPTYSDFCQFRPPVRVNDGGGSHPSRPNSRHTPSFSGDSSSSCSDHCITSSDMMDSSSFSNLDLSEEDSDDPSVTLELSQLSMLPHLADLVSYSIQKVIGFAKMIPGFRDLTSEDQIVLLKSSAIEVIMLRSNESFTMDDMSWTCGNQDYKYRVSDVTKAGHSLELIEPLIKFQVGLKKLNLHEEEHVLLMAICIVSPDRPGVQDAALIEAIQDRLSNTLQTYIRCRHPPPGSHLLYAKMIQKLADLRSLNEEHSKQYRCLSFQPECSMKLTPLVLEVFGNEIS
In short: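 Agonist activity measured in VDR-bla reporter cells. Exposure 16 h, 37C, 5% CO2; detection by B/G FRET substrate, 2 h RT.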

[9] = target: Vitamin D3 receptor (Homo sapiens) (UniProt P11473); assay: qHTS assay to identify small molecule antagonists of the vitamin D receptor (VDR) signaling pathway (AID 743223; active = well fitted inhibition curve with a large enough effect in the signal ratio in the repeat runs, not every such curve was filed as active; the % refers to the signal ratio; also: % is scaled to controls: 0 for no effect and ±100 for the full control effect)
In short: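 Cells carrying a VDR-driven beta-lactamase reporter (VDR-bla) were co-treated with compound and 3 nM final 1alpha,25-dihydroxyvitamin D3 for 16 h at 37C; reporter activity was measured as FRET substrate fluorescence after 2 h at room temperature.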

[10] = qHTS assay to identify small molecule agonists of the vitamin D receptor (VDR) signaling pathway - cell viability counter screen (AID 743224); also: series mostly up to about 63 µM; % is scaled to controls: 0 for no effect and ±100 for the full control effect; nearly all actives have a fitted effect of over 50% in size
In short: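 VDR-bla cell line, quantitative HTS format; 16 h compound incubation (37C, 5% CO2); ATP-based CellTiter-Glo luminescence measured in the reporter assay wells.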

[11] = qHTS assay to identify small molecule antagonists of the vitamin D receptor (VDR) signaling pathway - cell viability counter screen (AID 743225); also: % is scaled to controls: 0 for no effect and ±100 for the full control effect; nearly all actives have a fitted effect of over 50% in size
In short: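 HEK293T VDR-bla; cpd + 1a,25-(OH)2D3 3 nM final, 16 h 37C/5% CO2; B/G FRET substrate 2 h RT; then CellTiter-Glo 30 min RT, luminescence.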

[12] = qHTS assay to identify small molecule agonists of the NFkB signaling pathway (AID 1159509; active = well fitted curve in the direction sought with a large enough effect in the signal ratio in the repeat runs, not every such curve was filed as active; the % refers to the signal ratio)
In short: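 NFkB-bla ME-180 cells carry a beta-lactamase reporter under an NF-kB response element. They were plated overnight, then exposed to compounds for 5 h at 37 C. Read-out is LiveBLAzer FRET after 1.5 hr at room temperature (405 nm excitation; 460/530 nm emission).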

[13] = qHTS assay to identify small molecule agonists of the NFkB signaling pathway - cell viability counter screen (AID 1159515; calls by dose curve; also: series mostly up to about 61 µM; % is scaled to controls: 0 for no effect and ±100 for the full control effect; nearly all actives have a fitted effect of over 55% in size)
In short: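 Viability in NFkB-bla ME-180 cells was measured by CellTiter-Glo luminescence, 30 min room temperature, in wells already treated 5 hr with compounds and read for reporter FRET.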

[14] = qHTS assay to identify small molecule agonists of the endoplasmic reticulum stress response signaling pathway (AID 1159516; active = well fitted activation curve with a large enough effect in the signal ratio in the repeat runs, not every such curve was filed as active; the % refers to the signal ratio; also: % is scaled to controls: 0 for no effect and ±100 for the full control effect)
In short: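 ER stress element reporter (bla) in HeLa. 1,500 cells/well, overnight attachment; 5 hr compound; 2 hr RT substrate; dual-emission fluorescence.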

[15] = qHTS assay to identify small molecule agonists of the endoplasmic reticulum stress response signaling pathway - cell viability counter screen (AID 1159517; calls by dose curve;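 also: HeLa cells carrying an ER stress response element beta-lactamase reporter; series mostly up to about 61 µM; % is scaled to controls: 0 for no effect and ±100 for the full control effect; nearly all actives have a fitted effect of over 50% in size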)
In short: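 HeLa cells carrying an ESRE-driven beta-lactamase reporter receive compound for 5 hr at 37 C. Cell viability is then gauged with CellTiter-Glo by luminescence, 30 min at room temperature.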

[16] = target: Nuclear receptor ROR-gamma (Homo sapiens) (UniProt P51449); assay: qHTS assay to identify small molecule antagonists of the retinoid-related orphan receptor gamma (ROR-gamma) signaling pathway (AID 1159521)
In short: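 Cells were plated, rested 4 h at 37 C, exposed to compounds for 2 h, then given 1 uM final doxycycline hyclate to induce RORγ expression. After 16 h, ONE-Glo luminescence from the ROR response element reporter was measured.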

[17] = qHTS assay to identify small molecule agonists of the AP-1 signaling pathway - cell viability counter screen (AID 1159525; calls by dose curve; also: nearly all actives have a fitted effect of over 55% in size)
In short: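 Luminescent ATP readout (Cell Titer Glo, 30 min RT), normalised to DMSO and tetra n-octyl ammonium bromide controls. Cells were ME-180 AP-1-bla in 0.5% dialyzed FBS Opti-MEM, with a 5 h, 37 °C compound exposure.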

[18] = qHTS assay to identify small molecule agonists of the AP-1 signaling pathway (AID 1159526; calls by dose curve; also: % is scaled to controls: 0 for no effect and ±100 for the full control effect)
[19] = qHTS assay to identify small molecule antagonists of the farnesoid-X-receptor (FXR) signaling pathway - cell viability counter screen (AID 743221; active = well fitted cell-killing curve with a large enough effect in the repeat runs, not every such curve was filed as active)
In short: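 Multiplexed counter screen: viability of FXR-bla HEK 293T cells under agonist stimulation by chenodeoxycholic acid (50 uM, final) and test compound for 16 h at 37 C, measured by CellTiter-Glo luminescence in the reporter wells.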

[20] = qHTS assay to identify small molecule antagonists of the retinoid-related orphan receptor gamma (ROR-gamma) signaling pathway - cell viability counter screen (AID 1159520)
In short: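 Cytotoxicity was read from cellular ATP (CellTiter-Glo luminescence) after 16 hr at 37 C with 1 uM doxycycline induction. The inducer was added 2 hr after compound transfer to Tet-on ROR gamma CHO cells.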

CC(=O)N[C@@H](CO)C(=O)N[C@@H](CC(=O)O)C(=O)N[C@@H](CCCCN)C(=O)N1CCC[C@H]1C(=O)O (Ac-SDKP-OH)
inactive: outcome [1] | outcome [2] | outcome [3] | outcome [4] | outcome [5] | outcome [6] | outcome [7] | outcome [8] | outcome [9] | outcome [10] | outcome [11] | outcome [12] | outcome [13] | outcome [14] | outcome [15] | outcome [16] | outcome [17] | outcome [18]

O=C1NC(c2ccccc2)(c2ccccc2)C(=O)N1COP(=O)(O)O
inactive: outcome [1] | outcome [7] | outcome [19] | outcome [8] | outcome [9] | outcome [10] | outcome [11] | outcome [12] | outcome [13] | outcome [14] | outcome [15] | outcome [20] | outcome [16] | outcome [17] | outcome [18]

O=C(O)c1cc2ccccc2nc1C(=O)O
inactive: outcome [1] | outcome [2] | outcome [3] | outcome [4] | outcome [5] | outcome [6] | outcome [7] | outcome [19] | outcome [9] | outcome [11] | outcome [12] | outcome [13] | outcome [14] | outcome [15] | outcome [16] | outcome [17] | outcome [18]

COC(=O)c1cccc(Cl)c1
inactive: outcome [2] | outcome [3] | outcome [4] | outcome [5] | outcome [7] | outcome [19] | outcome [12] | outcome [13] | outcome [14] | outcome [15] | outcome [20] | outcome [16] | outcome [17] | outcome [18]

[O]=[Mo](=[O])=[O]
inactive: outcome [2] | outcome [6] | outcome [19] | outcome [8] | outcome [9] | outcome [10] | outcome [11] | outcome [12] | outcome [13] | outcome [14] | outcome [15] | activity, negative = cytotoxicity [20] 11.6% [at 19 µM] | activity change, negative = inhibition [16] 4.36% [at 19 µM] | viability change, negative = cytotoxic [17] -2.83% [at 15.8 µM] | activation [18] -20.6% [at 15.8 µM]

CC(=O)OC(C)=O
inactive: outcome [1] | outcome [8] | outcome [10] | outcome [11] | outcome [12] | outcome [13] | outcome [14] | outcome [15] | outcome [20] | outcome [16] | outcome [17] | outcome [18]

CCCSSCCC
inactive: outcome [1] | outcome [2] | outcome [3] | outcome [4] | outcome [6] | outcome [19] | outcome [9] | outcome [10] | outcome [11] | outcome [12] | outcome [13] | outcome [14] | outcome [15] | outcome [16] | outcome [17] | outcome [18]

CC1CCc2c(N3CCC(O)CC3)c(F)cc3c(=O)c(C(=O)O)cn1c23 (stereo not given)
inactive: outcome [1] | outcome [2] | outcome [4] | outcome [6] | outcome [19] | outcome [9] | outcome [10] | outcome [11] | outcome [12] | outcome [13] | outcome [14] | outcome [15] | outcome [16] | outcome [17] | outcome [18]

C=C(C)C1CC=C(C)C(=O)C1 (stereo not given)
inactive: outcome [1] | outcome [6] | outcome [19] | outcome [8] | outcome [9] | outcome [11] | outcome [12] | outcome [13] | outcome [14] | outcome [15] | outcome [16] | outcome [17] | outcome [18]

CC1CC(=O)CC(C)(C)C1 (stereo not given)
inactive: outcome [1] | outcome [2] | outcome [3] | outcome [6] | outcome [19] | outcome [8] | outcome [11] | outcome [12] | outcome [13] | outcome [14] | outcome [15] | outcome [20] | outcome [17] | outcome [18]

COc1cc(/C=C/C(N)=O)cc(OC)c1OC
inactive: outcome [1] | outcome [2] | outcome [3] | outcome [4] | outcome [5] | outcome [7] | outcome [9] | outcome [10] | outcome [11] | outcome [12] | outcome [13] | outcome [14] | outcome [15] | outcome [16] | outcome [17] | outcome [18]

O=Cc1cc2ccccc2o1
inactive: outcome [1] | outcome [2] | outcome [3] | outcome [4] | outcome [6] | outcome [19] | outcome [8] | outcome [9] | outcome [10] | outcome [11] | outcome [12] | outcome [13] | outcome [14] | outcome [20] | outcome [16] | outcome [17] | outcome [18]

O=[N+]([O-])c1c(Cl)cc(Cl)cc1Cl
inactive: outcome [1] | outcome [2] | outcome [3] | outcome [4] | outcome [6] | outcome [19] | outcome [10] | outcome [11] | outcome [12] | outcome [13] | outcome [14] | outcome [20] | outcome [16] | outcome [17] | outcome [18]

CCCCC1CCC(O)CC1 (stereo not given)
inactive: outcome [1] | outcome [2] | outcome [3] | outcome [4] | outcome [5] | outcome [7] | outcome [19] | outcome [8] | outcome [9] | outcome [11] | outcome [12] | outcome [13] | outcome [14] | outcome [20] | outcome [16] | outcome [17] | outcome [18]

O=C(O)CONC(=O)c1ccccc1
inactive: outcome [1] | outcome [2] | outcome [3] | outcome [4] | outcome [5] | outcome [6] | outcome [7] | outcome [19] | outcome [10] | outcome [11] | outcome [12] | outcome [13] | outcome [14] | outcome [20] | outcome [16] | outcome [17] | outcome [18]

NC(=O)[C@@H]1CSSCCC(=O)N[C@@H](CCCCN=C(N)N)C(=O)NCC(=O)N[C@@H](CC(=O)O)C(=O)N[C@@H](Cc2c[nH]c3ccccc23)C(=O)N2CCC[C@H]2C(=O)N1 ([Mpa][hArg]GDWPC-NH2; disulfide 1-7)
inactive: outcome [1] | outcome [2] | outcome [3] | outcome [5] | outcome [6] | outcome [7] | outcome [19] | outcome [8] | outcome [9] | outcome [10] | outcome [11] | outcome [12] | outcome [13] | outcome [14] | outcome [16] | outcome [17] | outcome [18]

CCCC(=O)OC/C=C(\C)CCC=C(C)C
inactive: outcome [1] | outcome [2] | outcome [3] | outcome [5] | outcome [6] | outcome [7] | outcome [19] | outcome [8] | outcome [9] | outcome [10] | outcome [12] | outcome [13] | outcome [14] | outcome [20] | outcome [16] | outcome [17] | outcome [18]
